# Data from ChEMBL document CHEMBL5724796, “Tm Shift (DSF) assay results for EUbOPEN Chemogenomics Library” (2024).
# Key:
# Settings in all cases: Compound concentration 20.0 uM
# [1] = target: Tyrosine-protein kinase ABL1 (Homo sapiens) (UniProt P00519)
# [2] = target: Bromodomain-containing protein 4 (Homo sapiens) (UniProt O60885)
# [3] = target: Cyclin-dependent kinase 2 (Homo sapiens) (UniProt P24941)
# [4] = target: Casein kinase I isoform delta (Homo sapiens) (UniProt P48730)
# [5] = target: Glycogen synthase kinase-3 beta (Homo sapiens) (UniProt P49841)
# [6] = target: Mitogen-activated protein kinase 1 (Homo sapiens) (UniProt P28482)
# [7] = target: T1, Aurora kinase A (Homo sapiens) (UniProt O14965)
# T1 sequence (whole entry): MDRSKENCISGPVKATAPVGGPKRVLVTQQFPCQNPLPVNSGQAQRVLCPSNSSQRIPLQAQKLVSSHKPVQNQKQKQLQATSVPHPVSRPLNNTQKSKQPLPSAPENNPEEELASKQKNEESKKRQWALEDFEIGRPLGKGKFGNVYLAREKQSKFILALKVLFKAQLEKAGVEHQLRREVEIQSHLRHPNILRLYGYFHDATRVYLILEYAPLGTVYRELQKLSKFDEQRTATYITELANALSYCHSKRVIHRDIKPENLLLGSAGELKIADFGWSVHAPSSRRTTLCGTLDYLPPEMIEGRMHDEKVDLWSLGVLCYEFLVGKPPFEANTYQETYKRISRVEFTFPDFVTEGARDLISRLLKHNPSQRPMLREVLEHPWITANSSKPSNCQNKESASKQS
# [8] = target: T2, Transcription intermediary factor 1-alpha (Homo sapiens) (UniProt O15164)
# T2 sequence (whole entry): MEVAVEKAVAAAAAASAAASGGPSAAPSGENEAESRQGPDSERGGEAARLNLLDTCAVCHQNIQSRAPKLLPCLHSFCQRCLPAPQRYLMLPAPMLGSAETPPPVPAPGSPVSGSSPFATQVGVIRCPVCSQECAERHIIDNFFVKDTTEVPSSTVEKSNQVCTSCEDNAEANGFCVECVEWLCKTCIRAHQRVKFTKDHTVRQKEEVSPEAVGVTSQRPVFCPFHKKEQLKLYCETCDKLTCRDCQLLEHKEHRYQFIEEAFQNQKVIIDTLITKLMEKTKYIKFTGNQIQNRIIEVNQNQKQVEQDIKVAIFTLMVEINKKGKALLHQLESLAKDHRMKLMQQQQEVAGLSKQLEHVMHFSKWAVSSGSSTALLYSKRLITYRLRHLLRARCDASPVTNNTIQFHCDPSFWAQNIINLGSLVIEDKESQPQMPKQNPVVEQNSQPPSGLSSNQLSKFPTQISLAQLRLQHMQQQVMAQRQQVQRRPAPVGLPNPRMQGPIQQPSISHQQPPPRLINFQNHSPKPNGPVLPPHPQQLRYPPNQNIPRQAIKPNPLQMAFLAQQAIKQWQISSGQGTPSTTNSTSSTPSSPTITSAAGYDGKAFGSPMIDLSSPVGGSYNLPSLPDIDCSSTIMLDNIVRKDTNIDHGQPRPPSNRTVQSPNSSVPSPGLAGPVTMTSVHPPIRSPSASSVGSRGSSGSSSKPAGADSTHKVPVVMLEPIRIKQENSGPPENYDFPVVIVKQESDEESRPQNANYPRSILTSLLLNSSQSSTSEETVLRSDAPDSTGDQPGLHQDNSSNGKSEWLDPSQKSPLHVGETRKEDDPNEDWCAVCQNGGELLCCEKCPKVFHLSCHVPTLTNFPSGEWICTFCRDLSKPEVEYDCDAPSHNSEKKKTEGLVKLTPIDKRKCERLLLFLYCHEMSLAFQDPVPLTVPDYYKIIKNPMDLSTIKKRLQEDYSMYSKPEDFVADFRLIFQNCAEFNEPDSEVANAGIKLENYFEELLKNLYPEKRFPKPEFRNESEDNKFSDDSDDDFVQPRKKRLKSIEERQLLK
# Mitogen-activated protein kinase 1 (Homo sapiens), sequence (P28482 whole entry): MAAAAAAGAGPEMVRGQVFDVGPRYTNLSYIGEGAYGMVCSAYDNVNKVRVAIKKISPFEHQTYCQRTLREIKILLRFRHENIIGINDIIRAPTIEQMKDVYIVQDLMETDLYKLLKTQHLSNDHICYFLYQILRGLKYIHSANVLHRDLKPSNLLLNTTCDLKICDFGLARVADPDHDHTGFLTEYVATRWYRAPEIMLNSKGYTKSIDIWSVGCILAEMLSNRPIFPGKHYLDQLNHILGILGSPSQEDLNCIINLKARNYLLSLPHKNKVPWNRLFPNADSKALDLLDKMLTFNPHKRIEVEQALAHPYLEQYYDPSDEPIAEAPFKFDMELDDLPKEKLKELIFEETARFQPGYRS
# Casein kinase I isoform delta (Homo sapiens), sequence (P48730 whole entry, looked up, canonical isoform): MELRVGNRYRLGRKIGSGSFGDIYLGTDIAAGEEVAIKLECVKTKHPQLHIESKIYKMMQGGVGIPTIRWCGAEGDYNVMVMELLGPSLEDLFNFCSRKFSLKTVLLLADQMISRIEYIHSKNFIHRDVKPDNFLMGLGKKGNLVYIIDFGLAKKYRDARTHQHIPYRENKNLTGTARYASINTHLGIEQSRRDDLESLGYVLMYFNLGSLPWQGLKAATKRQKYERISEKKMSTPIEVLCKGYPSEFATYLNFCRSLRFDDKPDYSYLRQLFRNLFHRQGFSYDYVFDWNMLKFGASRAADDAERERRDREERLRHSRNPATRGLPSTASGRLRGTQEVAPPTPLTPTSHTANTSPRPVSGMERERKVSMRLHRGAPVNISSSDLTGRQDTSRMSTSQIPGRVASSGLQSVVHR
# Glycogen synthase kinase-3 beta (Homo sapiens), sequence (P49841 whole entry, looked up): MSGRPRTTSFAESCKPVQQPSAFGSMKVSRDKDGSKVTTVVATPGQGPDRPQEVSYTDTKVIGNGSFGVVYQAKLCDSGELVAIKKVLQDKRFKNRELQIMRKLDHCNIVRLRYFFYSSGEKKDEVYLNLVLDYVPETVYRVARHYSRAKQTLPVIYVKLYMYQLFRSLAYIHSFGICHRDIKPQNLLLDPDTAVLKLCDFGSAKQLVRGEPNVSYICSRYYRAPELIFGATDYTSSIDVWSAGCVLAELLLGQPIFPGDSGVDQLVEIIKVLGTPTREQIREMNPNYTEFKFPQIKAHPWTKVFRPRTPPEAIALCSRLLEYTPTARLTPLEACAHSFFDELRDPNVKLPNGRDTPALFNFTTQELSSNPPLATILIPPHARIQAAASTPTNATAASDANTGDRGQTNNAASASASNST
# Tyrosine-protein kinase ABL1 (Homo sapiens), sequence (P00519 whole entry): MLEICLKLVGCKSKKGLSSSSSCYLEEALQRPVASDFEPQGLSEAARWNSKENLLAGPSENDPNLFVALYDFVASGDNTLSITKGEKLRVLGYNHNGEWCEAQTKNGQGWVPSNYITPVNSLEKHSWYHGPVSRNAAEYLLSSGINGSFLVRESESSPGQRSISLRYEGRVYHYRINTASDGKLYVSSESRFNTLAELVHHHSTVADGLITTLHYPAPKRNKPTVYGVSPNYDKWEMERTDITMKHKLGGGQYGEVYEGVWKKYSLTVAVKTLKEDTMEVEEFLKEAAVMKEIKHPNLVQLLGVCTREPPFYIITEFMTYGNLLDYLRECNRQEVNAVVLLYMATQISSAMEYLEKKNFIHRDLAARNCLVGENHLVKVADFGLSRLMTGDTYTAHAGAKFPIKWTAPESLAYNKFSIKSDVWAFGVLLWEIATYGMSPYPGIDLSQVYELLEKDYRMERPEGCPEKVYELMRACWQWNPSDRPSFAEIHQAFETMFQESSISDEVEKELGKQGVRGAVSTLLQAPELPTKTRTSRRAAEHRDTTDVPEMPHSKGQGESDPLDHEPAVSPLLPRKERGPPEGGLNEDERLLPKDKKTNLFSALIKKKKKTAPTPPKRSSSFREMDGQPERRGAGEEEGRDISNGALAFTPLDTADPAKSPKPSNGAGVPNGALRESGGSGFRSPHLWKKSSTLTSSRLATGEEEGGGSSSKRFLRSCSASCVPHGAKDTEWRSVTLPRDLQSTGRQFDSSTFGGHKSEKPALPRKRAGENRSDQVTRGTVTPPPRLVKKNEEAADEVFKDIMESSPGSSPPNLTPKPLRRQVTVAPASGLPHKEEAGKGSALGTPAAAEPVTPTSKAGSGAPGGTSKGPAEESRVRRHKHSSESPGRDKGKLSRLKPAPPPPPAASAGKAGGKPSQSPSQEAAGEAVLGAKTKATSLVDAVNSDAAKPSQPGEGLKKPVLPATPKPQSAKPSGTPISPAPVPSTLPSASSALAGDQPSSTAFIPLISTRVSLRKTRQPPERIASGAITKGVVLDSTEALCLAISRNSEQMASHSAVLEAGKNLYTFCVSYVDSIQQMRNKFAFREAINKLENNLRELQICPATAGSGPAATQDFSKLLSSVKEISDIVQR
Structure (SMILES),ΔTm [1] [°C],ΔTm [2] [°C],ΔTm [3] [°C],ΔTm [4] [°C],ΔTm [5] [°C],ΔTm [6] [°C],ΔTm [7] [°C],ΔTm [8] [°C]
Cc1cc(C(=O)CN2CCCCC2)c(C)n1-c1ccc(Cl)cc1,-0.03,-2.43,0.02,-0.16,-0.07,0.08,-1.42,-0.41
CCOC(=O)NCCCC(=O)NCCc1ccccc1,0.36,-0.9,-0.09,0.24,0.15,0.16,-1.13,-0.68
CCCc1nc(C)c2c(C)nc3ccc(OC)nc3n12,1.04,-3.02,-0.07,2.7,1.39,0.58,-1.87,0.69
Nc1ccccc1NC(=O)CCCCCC(=O)Nc1ccccc1,0.27,-2.09,0.5,0.04,-0.05,0.2,-0.94,-0.62
CC/C(=C(/c1ccc(/C=C/C(=O)O)cc1)c1ccc2[nH]ncc2c1)c1ccc(F)cc1Cl,-5.16,-0.16,-3.66,-4.37,3.37,0,1.69,0
C[C@H](Nc1cc(Cl)nc2c1cnn2[C@@H]1O[C@H](COP(=O)(O)CP(=O)(O)O)[C@@H](O)[C@H]1O)c1ccccc1F,1.24,-1.43,-0.1,0.27,1,-0.38,1.74,-0.82
CCNC(=O)c1cc2c(-c3cc(C(C)(C)O)ccc3Oc3c(C)cc(F)cc3C)cn(C)c(=O)c2[nH]1,0.23,11.1,0.42,-0.31,-0.33,1.43,-2.76,0.91
CC(C)(O)c1ccc(-c2nc3c(F)cc(F)cc3c(=O)[nH]2)cc1,1.34,-1.77,-0.55,1.05,-2.12,-4.92,-0.15,-1.14
Cn1cc(C(=O)Nc2ccc([C@@H]3C[C@H]3NCC3CC3)cc2)cn1,0.52,-3.07,0.01,-0.16,-0.77,0.06,-2.24,0.47
CCCOc1cc(OCCCCN(C)C)cc(Oc2cc3c(cc2NS(=O)(=O)c2ccc(OC)c(OC)c2)n(C)c(=O)n3C)c1,0.57,0.5,0.09,0.22,0.59,0,-0.88,
Cc1[nH]nc(C(F)(F)F)c1Cc1sc2c(c1C(=O)N1C[C@](C)(O)CO1)c(=O)n(C)c(=O)n2C(C)C,0.25,1.76,1.15,-0.46,-0.31,0.35,-1.82,1.02
C[C@H](N)C(=O)N1C[C@H](CCCB(O)O)[C@](N)(C(=O)O)C1,0.03,-2.12,-0.11,-0.32,-0.3,0.12,-2.46,-0.11
O=c1c2nnc(C3CCOCC3)n2cc(Br)n1CC1CCCC1,0.74,-2.93,0.35,-0.32,-0.29,0.23,-1.77,-0.67
CCn1c(=S)[nH]c2cc3c(NCc4ccccc4N4CCC(CO)CC4)ncnc3cc21,0.75,4.86,-0.14,0.33,-0.82,0.17,-1.92,-0.23
C[C@@H]1CN(c2ncc(Cl)c(Nc3ccc4c(c3)n(CCC(C)(C)O)c(=O)n4C)n2)C[C@H](C)C1(F)F,-0.67,0.35,1.82,-0.69,4.11,-8.12,4,2.58
Cc1c(Nc2ccc(S(=O)(=O)N3CCN(C)CC3)cc2F)nc2ccc(-c3cnn(C4CC4)c3)cn2c1=O,0.73,-2.59,0.26,-0.28,0.08,0.06,-1.87,-1.92
C=CCn1c(N[C@@H]2C[C@H](c3ccc(OCc4ccccc4)cc3)CN(C)C2)nc2cc[nH]c2c1=O,0.69,0.73,-0.03,-0.36,-0.88,0.13,-1.6,0.04
CC(C)(C)NS(=O)(=O)c1ccc(NC(=O)[C@H](Cc2ccccc2)NC(=O)c2ccc(F)cc2)cc1,2.48,-1.97,0.06,0.21,2.59,-3.67,-0.32,-0.1
Cc1ccc2[nH]c3c(c2c1)CCCC3C(N)=O (stereo not drawn),0.45,-2.26,0.06,-0.29,-0.37,0.52,-2.14,-1.11
O=c1[nH]c(CS[C@H]2CC[C@H](O)CC2)nc2cc(OCC3CC3)cc(F)c12,0.58,-1.62,-0.32,-5.43,0,0.1,-0.76,-0.56
Cc1ncccc1-c1cnc(NCc2c(F)ccc3c2CCO3)n2cnnc12,0.04,-1.73,0.42,0.15,-0.06,0.37,-0.39,-1.52
CC(C)C(=O)c1c(C(C)C)nn2ccccc12,0.8,-2.97,0.95,0.19,-0.21,0.12,-2.35,0.7
COc1cc2c(NC3CCN(C)CC3)nc(N3CCCN(C)CC3)nc2cc1OCCCN(C)C,0.04,-1.01,0.12,0.25,-0.54,0.4,-1.36,-0.25
